Only some compounds are listed: those with a hit (about 11% of all), similar ones and a draw of the others.
IMPase Li cell: qHTS Assay for Identifying the Cell-Membrane Permeable IMPase Inhibitors: Potentiation with Lithium; CHO-M1 cells, IP1 TR-FRET (IP-One), carbachol + lithium; Potency, µM (highest dose often 59.4 µM), for inactives: top-dose activity, negative = IMPase inhibition, usual class: inhibitors; actives 0.35% (n = 210,000);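 also: IP1 builds up when IMPase is blocked and the TR-FRET signal falls; potency is read from the fitted curve at half-maximal effect; plate controls were basal vehicle for no effect and high inhibitor control for full effect; nearly all actives have a fitted effect of over 50% in size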
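Lithium-sensitised IP1 accumulation assay; M1-expressing CHO cells treated 30 min at 37C with compound. Competitive antibody detection by time-resolved FRET followed a 10 min room-temperature lysis step.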
IMPase cell inh: qHTS Assay for Identifying the Cell-Membrane Permeable IMPase Inhibitors; 120,000 tested, under 10 active; AID 901, 2007; Inositol monophosphatase 1 (Rattus norvegicus), P97697; inhibition (IP1 accumulation), % at 46.1 µM; CHO-M1 cells, IP1 accumulation, HTRF TR-FRET ratio; active = well fitted curve in the direction sought with a large enough effect in the signal ratio, not every such curve was filed as active; inconclusive = small, poorly fitted or top-dose-only effect, or a change in a side signal; inactive = no such curve, though single readings can be large or run the other way; the % refers to the signal ratio;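 also: cells stimulated with carbachol in lithium chloride buffer; plate controls were DMSO basal wells for no effect and reference inhibitor wells for full effect; higher means more IMPase inhibition seen as more IP1 and lower FRET ratio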
Target sequence (P97697 whole entry, looked up): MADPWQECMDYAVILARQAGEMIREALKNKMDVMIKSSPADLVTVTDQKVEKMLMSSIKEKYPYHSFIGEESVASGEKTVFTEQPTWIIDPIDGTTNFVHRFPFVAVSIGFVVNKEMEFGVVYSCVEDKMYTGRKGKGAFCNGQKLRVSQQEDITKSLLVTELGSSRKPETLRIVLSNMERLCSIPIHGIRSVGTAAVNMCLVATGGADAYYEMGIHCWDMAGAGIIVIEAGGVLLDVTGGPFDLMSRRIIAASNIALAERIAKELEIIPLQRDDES
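Carbachol-driven Gq signalling in CHO-M1 cells (2000/well) generates IP1. Compounds that block IMPase raise IP1 and so reduce the FRET signal from Eu-anti-IP1 and d2-IP1 after a 10 min room-temperature lysis.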
HPGD block: qHTS Assay for Inhibitors of HPGD (15-Hydroxyprostaglandin Dehydrogenase). 15-hydroxyprostaglandin dehydrogenase [NAD(+)] (Homo sapiens), P15428. purified HPGD, NADH fluorescence kinetic, PGE2 substrate. Potency, µM, inactives show top-dose activity change, negative = inhibition, most hits filed as inhibitors. actives 4.3% (n = 150,000). AID 894, 2007; active = well fitted inhibition curve with a large enough effect, not every such curve was filed as active; inconclusive = small, poorly fitted or top-dose-only effect, or another doubt; inactive = no such curve, though single readings can be large or run the other way; also: potency is read from the fitted curve at half-maximal effect
Target sequence (P15428 whole entry, looked up): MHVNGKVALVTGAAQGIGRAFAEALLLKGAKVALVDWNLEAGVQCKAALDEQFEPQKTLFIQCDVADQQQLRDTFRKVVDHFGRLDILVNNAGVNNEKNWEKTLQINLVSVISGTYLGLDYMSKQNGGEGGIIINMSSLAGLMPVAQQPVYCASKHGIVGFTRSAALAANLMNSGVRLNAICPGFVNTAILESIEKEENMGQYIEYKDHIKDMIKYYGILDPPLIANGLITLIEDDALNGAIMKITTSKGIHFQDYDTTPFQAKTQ
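NADH formation kinetics: reaction with 30 uM PGE2 and 1 mM NAD+ (final), 20 nM enzyme, Tris-HCl pH 8 with Tween 20, after 15 min compound preincubation at room temperature. Fluorescence change, last versus first of five reads.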
ALDH1A1 block: qHTS Assay for Inhibitors of Aldehyde Dehydrogenase 1 (ALDH1A1) | actives 7.3% (n = 220,000) | Potency, µM (series often up to 75.3 µM), inactives show at the top dose activity, negative = inhibition, usual class: inhibitors | Purified ALDH1A1, NADH fluorescence, propionaldehyde substrate; active = well fitted inhibition curve with a large enough effect, not every such curve was filed as active; inconclusive = small, poorly fitted or top-dose-only effect, or another doubt; inactive = no such curve, though single readings can be large or run the other way;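 also: potency is read from the fitted curve at half-maximal effect; plate controls were no enzyme wells and a reference inhibitor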
ALOX12 inhib: qHTS Assay for Inhibitors of 12-hLO (12-human lipoxygenase). Polyunsaturated fatty acid lipoxygenase ALOX12 (Homo sapiens), P18054. purified 12-hLO, xylenol orange hydroperoxide absorbance. Potency, µM (highest dose often 57.1 µM), inactives show at the top dose activity change, negative = inhibition, actives largely listed as inhibitors. actives 0.12% (n = 150,000); also: potency is read from the fitted curve at half-maximal effect; nearly all actives have a fitted effect of over 55% in size
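Xylenol orange chromogenic assay: hydroperoxide from 12hLO oxidises Fe(II), giving red-shifted Fe(III)-XO absorbance. Conditions: 150 nM enzyme, 40 uM arachidonic acid, 25 mM Hepes pH 7.0, 0.01% Triton X-100, 30 min, room temperature.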
PNC assembly inh: High Content Assay for Compounds that inhibit the Assembly of the Perinucleolar Compartment; PC3M PTB-GFP, PNC prevalence imaging, 16 h; stronger effect = lower value; actives 3.1% (n = 140,000); activity change (PNC), negative = inhibition, % at 10 µM;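 active = readout at or below -70, meaning at least 70% loss of cells showing the perinucleolar compartment, a nuclear body marking cancer cells; inconclusive = readout between -30 and a set limit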;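 also: plate controls were DMSO wells for no effect and camptothecin positive control wells for full effect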
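PC3M cells stably expressing PTB-GFP, 750–1000 cells/well, treated 16 h at 37 °C with compound (23 nl of library stock), in duplicate. After paraformaldehyde fixation and Hoechst stain, imaged at 20x; PNC prevalence scored by image analysis.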
* marks the source's active call; other numbers are inactive results; ? = inconclusive; . = not tested or not shown; ! = not confirmed by another sample; [ ] = dose if it differs, or a comment. Unless noted, calls follow the shape of the dose curve; as a rule, active = well fitted curve in the direction sought with a large enough effect; inconclusive = small, poorly fitted or top-dose-only effect, or another doubt; inactive = no such curve, though single readings can be large; an effect the other way counts as inactive or inconclusive. Unless noted, % is scaled to controls: 0 for no effect and ±100 for the full control effect.

SMILES	IMPase Li cell	IMPase cell inh	HPGD block	ALDH1A1 block	ALOX12 inhib	PNC assembly inh
S=c1[nH]nc(-c2ccc(Cl)cc2Cl)n1Cc1ccccc1	16%	.	16µM*	32µM*	-22%	?
CCCCN(c1ccccc1)c1ncnc2c1cnn2C	-1%	.	-11%	8%[13.5 µM]	1%[11.4 µM]	.
NC(N)=NS(=O)(=O)c1ccc(NC(=S)NC(=O)c2sc3ccccc3c2Cl)cc1	-19%	.	-7%	?	0%	?
N#CC(=C=[N-])C1=C(C#N)C(c2ccccc2F)C([n+]2ccccc2)C(O)(C2CC2)N1 (stereo not drawn)	13µM*	?	-6%	1%	-7%	-9
CC(C)CN(CC#N)CC(C)C	-2%	.	-9%	7%[13.5 µM]	0%[11.4 µM]	.
CCCCNc1nc(C)nc2c1nc(-c1ccccc1)n2C1CCN(Cc2ccccc2)C1 (stereo not drawn)	16%	.	-21%	?	-9%	.
COc1ccc(Cl)cc1NC(=O)Cn1cccc1	2%[38.3 µM]	7	-16%	13µM*	2%	34
CC1CCC2C(=O)N3C(CCC(C)[C@H]3c3cccc(N4CCCC4=O)c3)C(=O)N2C1c1cccc(N2CCCC2=O)c1 (stereo partly drawn)	.	.	.	0%[13.5 µM]	.	.
O=C(c1ccccc1)c1cc([N+](=O)[O-])ccc1N1CCCC1	5%	.	-4%	-9%	-1%	?
CSC1=C(C#N)C(c2cccc(Br)c2)CC(=O)N1 (stereo not drawn)	8%	-9	-15%	5%	-1%	-1
O=C(COC(=O)Cn1cnc2ccccc21)Nc1ccc2c(c1)C(=O)c1ccccc1C2=O	-13%	.	-26%	0.63µM*	-4%	36
CCCCn1c(CCn2nc(C)c(Br)c2C)n[nH]c1=S	0%[38.3 µM]	7	22µM*	-10%	-1%	-12
COc1ccc(OC)c(C2Nc3c(C)cc(C)cc3-c3cc(C)nn32)c1 (stereo not drawn)	.	-10	.	.	.	.
COC1=C(N)C(=O)c2nc(-c3nc(C(=O)O)c(C)c(-c4ccc(OC)c(OC)c4O)c3N)ccc2C1=O	49%	.	-14%	-9%	-5%	-115*
CCCCn1c(SC(C)C(=O)c2ccc(OC)cc2)nc2cc(S(N)(=O)=O)ccc21 (stereo not drawn)	-14%[38.3 µM]	-14	-16%	-10%	-5%	12
Cc1cc(NC(=O)CSc2nnnn2Cc2ccccc2)no1	-5%	?	2%	32µM*	-2%	-14
O=C1c2ccccc2-c2c1cccc2C(=O)N1CCN(C(=O)c2ccco2)CC1	-1%[38.3 µM]	6	-10%	16µM*	-5%	37
Cc1cccc(NC(=S)/N=C(\N)Nc2nc(C)c3ccc(C)cc3n2)c1	6%[38.3 µM]	8	-26%	2%	?	8
CCOC(=O)c1c(O)[nH]c(=O)c(CC)c1C	-4%	.	-4%	0%[13.5 µM]	-1%[11.4 µM]	.
Cc1ccc(C)c(C(=O)CSc2n[nH]c(-c3ccncc3)n2)c1	.	-5	.	5µM*	-2%	-11
CCn1c(C)cc(/C=C2\NC(=O)N(Cc3ccccc3)C2=O)c1C	3%[38.3 µM]	2	-13%	8.9µM*	-16%	2
CCOc1ccc(CCNC(=O)c2nnc(Cc3ccc(Cl)cc3Cl)o2)cc1OCC	.	6	.	.	.	.
CCOc1ccc(NC(=S)Nc2ccccc2C2CC2)cc1	12%	.	.	-8%	.	.
CCOC(=O)CCNC(=O)Nc1ccc2nc(C)n(Cc3ccc(Cl)cc3)c(=O)c2c1	-3%[38.3 µM]	10	-22%	?	-11%	-18

Screening results deposited in PubChem by National Center for Advancing Translational Sciences (NCATS).
